Shown are actives, neighbours in structure and some others; about 9.5% of the full set was active somewhere.
Pf growth 48h – P. falciparum growth inhibition at 48 hours (one generation). P. falciparum luciferase growth in erythrocytes, 48 h. Potency, µM (titrated, usually from 28.7 µM), without a hit: at the top dose activity change, negative = inhibition, actives largely listed as inhibitors. 5.9% of 310,000 active. AID 504832; active = well fitted inhibition curve with a large enough effect; inconclusive = small, poorly fitted or top-dose-only effect, or another doubt; inactive = no such curve, though single readings can be large or run the other way; note: % is set by controls: 0 for no effect and ±100 for the full control effect
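Luminescence readout; reporter = integrated firefly luciferase in P. falciparum. RBC culture at 2% hematocrit, 0.1% parasitemia final, 37 C/5% CO2; decreased signal taken as growth inhibition.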
Pf growth 96h – inhibits malaria parasite growth, 96 h; P. falciparum luciferase reporter growth, 96 h; Potency, µM (highest dose often 28.7 µM), for the others: at the top dose activity change, negative = inhibition, hits mostly inhibitors; 6.9% of 320,000 active; AID 504834; active = well fitted inhibition curve with a large enough effect; inconclusive = small, poorly fitted or top-dose-only effect, or another doubt; inactive = no such curve, though single readings can be large or run the other way; note: % is set by controls: 0 for no effect and ±100 for the full control effect
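P. falciparum expressing integrated firefly luciferase grown in erythrocytes (2% hematocrit, 0.05% parasitemia final) with compounds for 96 hours at 37 C, 5% CO2. Growth inhibition read as loss of luminescence after adding luciferase detection reagent.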
RE007 growth inh – less growth of the S. pombe RE007 Vpr strain | S. pombe RE007 Vpr strain, BacTiter-Glo ATP luminescence, 24 h | Potency, µM (highest dose often 92.2 µM), for the others: at the highest dose activity change, negative = less growth, hits mostly inhibitors | 0.21% of 360,000 active | AID 651644; active = well fitted falling curve with a large enough effect; inconclusive = small, poorly fitted or top-dose-only effect; inactive = no such curve, though single readings can be large or run the other way; note: % is set by controls: 0 for no effect and ±100 for the full control effect; nearly all actives have a fitted effect of over 50% in size
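Fission yeast RE007 carrying one integrated HIV-1 vpr copy, seeded at OD 0.01 in PMG+AL medium with 23 nL pinned compound. Grown 24 h at 30 degrees; viability read by BacTiter-Glo luminescence after 5 min.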
NS1 function inh – inhibitors of influenza NS1 protein function. 0.4% of 270,000 active. Potency, µM (series often up to 46.1 µM), for inactives: at the highest dose activity, positive = more growth. AID 2326; note: actives are rising curves; nearly all actives have a fitted effect of over 50% in size
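OD600 was taken as the measure of yeast growth restored by compound in an NS1-expressing S. cerevisiae strain. Cells had been washed out of glucose medium and diluted 1:100 into galactose -URA medium, pH 6.0.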
SARS PLP yeast – inhibitors of SARS-CoV papain-like protease in yeast. S. cerevisiae expressing SARS-CoV PLpro, growth rescue. 0.19% of 330,000 active. Potency, µM (titrated, usually from 32.9 µM), without a hit: at the highest dose activity, positive = growth rescue, hits mostly activators; note: 0% is about no effect; nearly all actives have a fitted effect of over 55% in size
* = called active by the depositor; ? = inconclusive; nt = not tested or not shown; ! = not confirmed by another sample; [ ] = remark or other dose. Unless noted, calls come from the whole dose curve. Potency is the fitted concentration of half-maximal effect.

SMILES	Pf growth 48h	Pf growth 96h	RE007 growth inh	NS1 function inh	SARS PLP yeast
Cc1ccc2cc(C(c3nnnn3C3CCCC3)N3CCN(c4ccc(F)cc4)CC3)c(=O)[nH]c2c1 (configuration not stated)	5.9µM*	-7%	-3%	?	7%
Cc1cccc(C)c1NC(=O)CSCc1cccc(CSCC(=O)Nc2c(C)cccc2C)n1	nt	5.2µM*	19%	-3%	1%
CC(C)(C)C(=O)N(Cc1ccc(Cl)cc1)c1cnccn1	3.3µM*	5.2µM*	nt	-2%	-1%
Cc1ccc(CN2C(=O)S/C(=C\c3ccccc3OCC(=O)O)C2=O)cc1	5%	5.2µM*	11%	4%	20%
O=C(Nc1ccc(S(=O)(=O)NC2=NCCCCC2)cc1)c1cccc(S(=O)(=O)N2CCOCC2)c1	nt	nt	4%	nt	6%
CNC(=S)N1CCc2cc(OC)c(OC)cc2C1COc1ccc(F)cc1 (configuration not stated)	?	-39%	-8%	nt	0%
O=C(c1cc(-c2ccncc2)nc2ccccc12)N1CCN(c2ccccc2O)CC1	12µM*	4.7µM*	-2%	-4%	-1%
O=C(COc1ccc(S(=O)(=O)N2CCCC2)cc1Cl)NC1CCCC1	9.3µM*	nt	-1%	-21%	8%
CCn1cc(CCC(=O)NCc2cccc(OC)c2OC)c2ccccc21	-27%	-16%	-5%	0%	2%
COc1ccc(C(=S)N2CCCCCC2)cc1	25%	-22%	-6%	7%	28%
CCSS(=O)(=O)c1cccc2cccnc12	1%	24%	5.6µM*	-96%	-4%
Cc1cc(/C([O-])=C(/C(=S)Nc2ccc(F)cc2)[n+]2ccccc2)c(C)n1Cc1ccccc1Cl	?	9.3µM*	-3%	nt	-5%
COc1ccccc1C(c1nnnn1Cc1ccccc1)N1CCN(C2CCCC2)CC1 (configuration not stated)	?	12%	-3%	3%	-19%
CC(=O)Nc1ccc(-c2ccnc3c2CC(C(=O)Nc2cccnc2)O3)cc1 (configuration not stated)	nt	nt	0%[18.4 µM]	nt	nt
C=CCn1cc(C(=O)NCc2ccc3c(c2)OCO3)c(=O)c2cc(S(=O)(=O)N(CC)CC)ccc21	12µM*	?	-4%	52%	23%
O=C(O)CSc1c2c(nc3cc(C(=O)N4CCOCC4)ccc13)CCCC2	17%	-7%	5%	5%	-1%
CCc1nc2ccc(C(=O)N(C)Cc3ccco3)cn2c1N(CC)C(=O)NCCc1ccccc1	nt	nt	-10%	nt	nt
CN1C[C@H](CNC(=O)OCc2ccccc2)C[C@@H]2c3cccc4c3c(cn4C)C[C@H]21	10µM*	2.9µM*!	3%	5%	-19%
NS(=O)(=O)C[C-]1C=C[CH]([Sb-]([Cl])([Cl])([Cl])([Cl])[Cl])C=C1.c1ccncc1 (configuration not stated)	nt	nt	nt	-3%	nt
COc1ccc(NC(=S)N2CCC3CC2c2cc(-c4ccc5c(c4)OCO5)ccc23)c(OC)c1 (configuration not stated)	nt	nt	7%	nt	nt
COc1ccc(Nc2nc(-c3sc(C)nc3C)cs2)cc1	40%	32%	0%	-129%	-29%
CN(C)C(CNC(=O)c1ccc(Br)cc1)c1ccco1 (configuration not stated)	6%[0.00184 µM]	27%	1%	8%	0%
COc1cc(C2c3c(-c4cc(Cl)c(C)cc4O)n[nH]c3C(=O)N2Cc2cccnc2)ccc1O (configuration not stated)	8.3µM*	nt	-14%	-59%	-3%
NC(=O)c1ccc(C[C@H](C(=O)O)N2C(=O)c3ccc(C(=O)O)cc3C2=O)cc1	-7%	1%	nt	nt	-6%
CNc1cc(CSc2ccc(Cl)cc2)nc(C)n1	173%	180%	5%	nt	3%
COc1ccc(C(=O)NCC(=O)OCC(=O)NCc2ccc3c(c2)OCO3)cc1	nt	nt	-10%	nt	9%
O=C(COC(=O)c1ccccc1S(=O)(=O)N1CCCCC1)NCC(F)(F)F	-12%	13µM*	4%	0%	8%
CC(C)c1ccc(NC2CCCN(C(=O)CCN3Cc4ccccc4C3=O)C2)cc1 (configuration not stated)	-18%	1.9µM*	1%	-18%	-2%
CCCCCCc1cc2cc(S(=O)(=O)c3ccc(Cl)cc3)c(=O)oc2cc1O	-26%	16%	-7%	-24%	13%

Screening results as filed in PubChem BioAssay.
